Measured values published in the supplement of paper PMC10981050.
Where “and” joins values, the source holds several entries; their conditions need not be identical. Equal values may be shown once. Where a name gives a salt, the structure may show the parent alone.

Tests used:
Assay in all cases: cell viability relative to vehicle control; higher = less cytotoxic
Settings in all cases: 10 µM
K562 = test system: K562
How it was run: (§1)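 Each screen used CRISPR-edited mutant and wild-type clones from four leukaemia lines. Compounds were acoustically dispensed at a single 10 µM dose, and CellTiter-Glo luminescence was read after 48 h with the supernatant first removed. Viability was analysed in Genedata Screener and given as percent of the on-plate vehicle control.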

MARIMO = test system: MARIMO
How it was run: as §1

MOLM14 = test system: MOLM14
How it was run: as §1

OCI-AML2 = test system: OCI-AML2
How it was run: as §1

Structure (SMILES) | cell viability (K562; SRSF2 genotype: SRSF2 P95H/wt) | cell viability (K562; SRSF2 genotype: SRSF2 wt/wt) | cell viability (MARIMO; SRSF2 genotype: SRSF2 P95H/wt) | cell viability (MARIMO; SRSF2 genotype: SRSF2 wt/wt) | cell viability (MOLM14; SRSF2 genotype: SRSF2 P95H/wt) | cell viability (MOLM14; SRSF2 genotype: SRSF2 wt/wt) | cell viability (OCI-AML2; SRSF2 genotype: P95H/wt) | cell viability (OCI-AML2; SRSF2 genotype: wt/wt)
Cc1nc(C#Cc2ccnc(Cl)c2)c(C)n1-c1ccc(OC(F)(F)F)cc1 | 75.6% and 89.6% | 75.7% | 82.7% | 88.9% | 78.8% | 80.2% | 55.7% | 68.7%
CNC(=O)c1cc(Oc2ccc(NC(=O)Nc3cc(C(C)(C)C)nn3-c3ccc4ncccc4c3)c(F)c2)ccn1 [DCC-2036 (Rebastinib)] | 28.3% and 35.4% | 27.5% | 11.8% | 4.62% | 1.63% | 1.54% | 3.03% | 14%
Cc1nnc(C(=O)NC(C)(C)c2nc(C(=O)NCc3ccc(F)cc3)c(O)c(=O)n2C)o1 [Raltegravir (MK-0518)] | 101% and 94.3% | 94.6% | 95.8% | 103% | 98.1% | 93.5% | 95.4% | 98%
Cc1cccc(CC(=O)N2CCc3c2ccc(-c2cn(C)c4ncnc(N)c24)c3F)n1 | 75.2% and 84.4% | 80.4% | 74.5% | 72.5% | 80.8% | 93.8% | 69.3% | 73.8%
C[C@]12CC[C@H](O)CC1=CC[C@@H]1[C@@H]2CC[C@]2(C)C(n3cnc4ccccc43)=CC[C@@H]12 [Galeterone (TOK-001)] | 83% and 93.4% | 95.7% | 77.5% | 81.9% | 88.2% | 97.8% | 80.3% | 80.1%
O=C1C[C@@H](c2ccccc2)Oc2cc(O)cc(O)c21 [Pinocembrin] | 91.6% and 92.5% | 95.4% | 96.4% | 99.8% | 109% | 112% | 95.1% | 87.8%
OCC(O)C(O)C(O)C(O)CO (stereo unspecified) [Allitol] | 111% and 98.4% | 111% | 107% | 101% | 108% | 103% | 109% | 99.3%
C#C[C@]1(O)CC[C@H]2[C@@H]3CCc4cc(OC)ccc4[C@H]3CC[C@@]21C [Mestranol] | 79% and 93.7% | 96.3% | 78.5% | 76% | 90.7% | 99.9% | 74.9% | 82%
C[C@@H]1O[C@@H]1P(=O)(O)O [fosfomycin tromethamine] | 108% and 107% | 100% | 109% | 114% | 103% | 104% | 106% | 98.6%
Cc1cnc(C(=O)N[C@H]2CCCCC/C=C\[C@@H]3C[C@@]3(C(=O)NS(=O)(=O)C3CC3)NC(=O)[C@@H]3C[C@@H](Oc4nc5ccccc5c5ccccc45)CN3C2=O)cn1 [Paritaprevir(ABT-450)] | 98.7% and 91.6% | 91.4% | 106% | 119% | 97.8% | 100% | 115% | 114%
Cn1nccc1Nc1nccc(-c2cc3c(s2)C(C)(C)N(CCN2CCOCC2)C3=O)n1 | 77.8% and 81.6% | 76.5% | 39.5% | 40.1% | 42.6% | 37% | 38.6% | 43.2%
O=C1c2ccccc2C(=O)C1c1ccccc1 [Phenindione (Rectadione)] | 103% and 98.4% | 105% | 105% | 104% | 107% | 106% | 101% | 113%
CNCCCC12CCC(c3ccccc31)c1ccccc12 [Maprotiline hydrochloride] | 76.7% and 74.8% | 71.2% | 65.2% | 71.2% | 64.4% | 83.2% | 51.1% | 56.8%
Cc1cc(C)nc(O)n1.O=C(Nc1ccc([N+](=O)[O-])cc1)Nc1ccc([N+](=O)[O-])cc1 [Nicarbazin] | 100% and 101% | 110% | 97% | 106% | 103% | 101% | 120% | 97.1%
CC1(C)O[C@@H]2C[C@H]3[C@@H]4CCC5=CC(=O)C=C[C@]5(C)[C@@]4(F)[C@@H](O)C[C@]3(C)[C@]2(C(=O)CO)O1 [Triamcinolone Acetonide] | 101% and 100% | 102% | 107% | 97.1% | 100% | 95.3% | 114% | 115%
NC(=O)c1cccc(-c2cccc(OC(=O)NC3CCCCC3)c2)c1 | 95.8% and 91.2% | 96.1% | 95% | 92.4% | 99.5% | 99% | 88.6% | 96.4%
CCS(=O)(=O)N1CCC([C@@H](C)n2c(C)c(C(=O)NCc3c(OC)cc(C)[nH]c3=O)c3ccccc32)CC1 | 100% and 98.2% | 95.7% | 99.8% | 111% | 100% | 99% | 107% | 109%
COc1ccc(CCc2cc(OC)c(OC)c(OC)c2)cc1O [Erianin] | 10.3% and 30.2% | 25.3% | 6.09% | 6.67% | 1.16% | 1.16% | 1.03% | 2.9%
Cn1c(O)c(C2=c3ccccc3=NC2=O)c2ccccc21 [Meisoindigo] | 22.4% and 19.2% | 43.4% | 0.73% | 0.66% | 0.36% | 0.48% | 0.36% | 0.46%
COc1ccccc1OCC(O)CN1CCN(CC(=O)Nc2c(C)cccc2C)CC1 (stereo unspecified) [Ranolazine (Ranexa)] | 99.1% and 96.1% | 91.9% | 96.6% | 102% | 97.8% | 99.2% | 94.9% | 102%
CCCCCCCCCC(C)O (stereo unspecified) [2-Undecanol] | 109% and 107% | 105% | 111% | 102% | 110% | 108% | 110% | 105%
CC1(C)CC(=O)c2c(C(F)(F)F)nn(-c3ccc(C(N)=O)c(N[C@H]4CC[C@H](OC(=O)CN)CC4)c3)c2C1 | 21.8% and 27.1% | 25.3% | 29.4% | 24.4% | 2.89% | 4.44% | 14.6% | 22.1%
